{
  "source": "PubChem BioAssay (NCATS)",
  "note": "Where “and” joins values, the source holds several entries; their conditions need not be identical. Equal entries are not always repeated. Results filed as inconclusive are left out. A call without a number means that no potency is given here. Calls of active or inactive are those of the source. Calls follow the shape of the dose curve; as a rule, active = well fitted cell-killing curve with a large enough effect; inconclusive = small, poorly fitted or top-dose-only effect, or effect the other way; inactive = no such curve, though single readings can be large or run the other way. Non-standard residues stand in square brackets, D forms with d. Residues, ends and D or L forms follow the SMILES beside them. *: point of attachment. Sta = CC(C)C[C@H](N)[C@@H](O)CC(=O)O; Isovaleryl = CC(C)CC(=O)*",
  "data": [
    {"test": "qHTS of pediatric cancer cell lines to identify multiple opportunities for drug repurposing: Confirmatory screen for NB-EBc1 cells (AID 1347115);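 also: cells exposed to compound for 48 h before the viability read; nearly all actives have a fitted effect of over 45% in size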; also: potency is read from the fitted curve at half-maximal effect", "conditions": "NB-EBc1 neuroblastoma cells, viability (cytotoxicity); series mostly up to 45.9 µM", "outline": "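Cells (500-1,000/well) in growth media were settled 5 h at 37 degrees C, then given compounds for 48 h. Viability was read as CellTiter-Glo luminescence. Primary runs used MIPE at 11 points (0.78 nM-46 µM) and NPC at 8 points (0.59 nM-46 µM); follow-ups used 11 points.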", "values": [
      {"smiles": "CN(C)c1ccc2nc3ccc(=[N+](C)C)cc-3sc2c1", "Potency": "6.57 µM (active)"},
      {"smiles": "CS(=O)(=O)OCCCCOS(C)(=O)=O", "Potency": "inactive"},
      {"smiles": "Cc1ccc(NC(=O)c2ccc(CN3CCN(C)CC3)cc2)cc1Nc1nccc(-c2cccnc2)n1", "Potency": "inactive"},
      {"smiles": "Nc1ccn([C@@H]2O[C@H](CO)[C@@H](O)C2O)c(=O)n1", "note": "(some centres undefined)", "Potency": "inactive"},
      {"smiles": "CC(C)CC(=O)N[C@H](C(=O)N[C@H](C(=O)N[C@@H](CC(C)C)[C@@H](O)CC(=O)N[C@@H](C)C(=O)N[C@@H](CC(C)C)[C@@H](O)CC(=O)O)C(C)C)C(C)C", "note": "(Isovaleryl-VV[Sta]A[Sta]-OH)", "Potency": "inactive"},
      {"smiles": "CN(C)c1ccc(O)c2c1C[C@H]1C[C@H]3[C@H](N(C)C)C(=O)C(C(N)=O)=C(O)[C@@]3(O)C(=O)C1=C2O", "Potency": "inactive"},
      {"smiles": "O=C(NCC1CCCCN1)c1cc(OCC(F)(F)F)ccc1OCC(F)(F)F", "note": "(centres undefined)", "Potency": "inactive"},
      {"smiles": "C=C(c1ccc(C(=O)O)cc1)c1cc2c(cc1C)C(C)(C)CCC2(C)C", "Potency": "inactive"},
      {"smiles": "CCCCc1ccc2nc(NC(=O)OC)[nH]c2c1", "Potency": "1.47 µM (active)"},
      {"smiles": "Oc1ccc(-c2nc(-c3ccc(F)cc3)c(-c3ccncc3)[nH]2)cc1", "Potency": "5.22 µM (active)"},
      {"smiles": "Cc1nc(Nc2ncc(C(=O)Nc3c(C)cccc3Cl)s2)cc(N2CCN(CCO)CC2)n1", "Potency": "inactive"},
      {"smiles": "C[C@]12CCC(=O)C=C1CC[C@@H]1[C@H]2[C@@H](O)C[C@@]2(C)[C@H]1CC[C@]2(O)C(=O)CO", "Potency": "inactive"},
      {"smiles": "Nc1ncn([C@H]2C[C@H](O)[C@@H](CO)O2)c(=O)n1", "Potency": "inactive"},
      {"smiles": "c1cnc2cc3c(cc2n1)C1CNCC3C1", "Potency": "inactive"},
      {"smiles": "O=C1c2c(O)cc(O)cc2OC(c2ccc(O)c(O)c2)C1O", "note": "(centres undefined)", "Potency": "inactive"},
      {"smiles": "CCN(CC)CCOc1ccc(Nc2ncc3cc(-c4c(Cl)cccc4Cl)c(=O)n(C)c3n2)cc1", "Potency": "18.5 µM (active)"},
      {"smiles": "Cc1cc(C2CCCCC2)n(O)c(=O)c1", "Potency": "16.5 µM (active)"},
      {"smiles": "CC[C@]1(O)C[C@H]2CN(CCc3c([nH]c4ccccc34)[C@@](C(=O)OC)(c3cc4c(cc3OC)N(C=O)[C@H]3[C@@](O)(C(=O)OC)[C@H](OC(C)=O)[C@]5(CC)C=CCN6CC[C@]43[C@@H]65)C2)C1", "Potency": "827 nM (active) and 4.14 µM (active)"},
      {"smiles": "CCN(CCO)CCCC(C)Nc1ccnc2cc(Cl)ccc12", "note": "(centres undefined)", "Potency": "inactive"},
      {"smiles": "O=C(CCc1ccc(O)cc1)c1c(O)cc(O)cc1O", "Potency": "inactive"},
      {"smiles": "Nc1nc(OCc2ccccc2)c2[nH]cnc2n1", "Potency": "inactive"},
      {"smiles": "CC(C)C[C@H](NC(=O)[C@H](Cc1ccccc1)NC(=O)c1cnccn1)B(O)O", "Potency": "0.0465 µM (active)"},
      {"smiles": "CC(S)C(=O)NCC(=O)O", "note": "(centres undefined)", "Potency": "inactive"},
      {"smiles": "COc1cc(C(C)=O)ccc1OCCCN1CCC(c2noc3cc(F)ccc23)CC1", "Potency": "inactive"}
    ]}
  ]
}
